Measured values as given in the supplement of paper PMC10849652.
Of roughly 7,900 targets only a part is listed; those with a hit were picked by preference. About 0.6% of all pairs of compound and target were hits.

Tests used:
Experiment in all cases: log2 fold change, soluble protein after heating vs DMSO (PISA); higher = thermal stabilisation; K562 cells, 10 uM, 30 min; active = over 0.2 and 3.5 SD of the protein, either way, in both replicates (recomputed)
bafetinib = compound: Cc1ccc(NC(=O)c2ccc(CN3CC[C@H](N(C)C)C3)c(C(F)(F)F)c2)cc1Nc1nccc(-c2cncnc2)n1 [bafetinib]
How it was run: (§1)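 For each measurement, 10 μM compound was applied for 30 min to K562 cells at 2×10^6 cells/mL. Aliquots were heated for 3 min across 48°C-58°C, pooled, and extracted in PBS with 0.5% NP-40 at 4°C; the supernatant after 21,000xg for 90 min was soluble protein. This was quantified by TMTpro 16plex LC-MS/MS with channel sums equalised, and thermal stability was reported relative to control samples from duplicates, on a log2 fold-change scale.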

[1] = compound: Cc1cccc(CC(=O)N2CCc3c2ccc(-c2cn(C)c4ncnc(N)c24)c3F)n1
How it was run: as §1

nilotinib = compound: Cc1cn(-c2cc(NC(=O)c3ccc(C)c(Nc4nccc(-c5cccnc5)n4)c3)cc(C(F)(F)F)c2)cn1 [nilotinib]
How it was run: as §1

[2] = compound: Cc1nc(Nc2n[nH]c3c2CN(C(=O)N[C@H](CN(C)C)c2ccccc2)C3(C)C)c2sccc2n1
How it was run: as §1

dasatinib = compound: Cc1nc(Nc2ncc(C(=O)Nc3c(C)cccc3Cl)s2)cc(N2CCN(CCO)CC2)n1 [dasatinib]
How it was run: as §1

[3] = compound: Cc1ncc(-c2ccnc(Nc3ccc(S(C)(=O)=O)cc3)n2)n1C(C)C
How it was run: as §1

[4] = compound: Cn1cc(-c2ccc3c(c2)CCN3C(=O)Cc2cccc(C(F)(F)F)c2)c2c(N)ncnc21
How it was run: as §1

[5] = compound: Cn1cc(-c2ccc3nnc(C(F)(F)c4ccc5ncccc5c4)n3n2)cn1
How it was run: as §1

tipifarnib = compound: Cn1cncc1[C@@](N)(c1ccc(Cl)cc1)c1ccc2c(c1)c(-c1cccc(Cl)c1)cc(=O)n2C [tipifarnib]
How it was run: as §1

mubritinib = compound: FC(F)(F)c1ccc(/C=C/c2nc(COc3ccc(CCCCn4ccnn4)cc3)co2)cc1 [mubritinib]
How it was run: as §1

Measured: log2 fold change

SPAST (UniProt Q9UBP0)
UniProt Q9UBP0, sequence (Q9UBP0 whole entry, looked up): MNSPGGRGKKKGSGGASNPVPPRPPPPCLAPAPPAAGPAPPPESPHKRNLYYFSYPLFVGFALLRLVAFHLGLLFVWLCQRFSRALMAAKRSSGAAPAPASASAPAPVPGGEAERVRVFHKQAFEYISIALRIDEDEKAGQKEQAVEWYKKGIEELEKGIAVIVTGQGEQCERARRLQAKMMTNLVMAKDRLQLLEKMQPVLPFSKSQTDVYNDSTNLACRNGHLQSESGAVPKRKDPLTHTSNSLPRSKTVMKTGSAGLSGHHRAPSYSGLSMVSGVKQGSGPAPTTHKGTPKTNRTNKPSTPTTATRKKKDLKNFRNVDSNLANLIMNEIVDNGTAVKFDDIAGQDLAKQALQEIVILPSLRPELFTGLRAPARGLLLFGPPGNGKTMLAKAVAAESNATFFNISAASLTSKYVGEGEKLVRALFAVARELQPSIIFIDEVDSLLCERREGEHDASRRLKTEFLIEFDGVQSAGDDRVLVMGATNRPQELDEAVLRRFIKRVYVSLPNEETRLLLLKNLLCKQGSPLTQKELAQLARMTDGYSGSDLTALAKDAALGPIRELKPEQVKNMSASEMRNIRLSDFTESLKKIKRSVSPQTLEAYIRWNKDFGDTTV
active: dasatinib -0.246
inactive: bafetinib -0.015 | [1] -0.057 | nilotinib -0.05 | [2] -0.054 | [3] 0.026 | [4] 0.099 | [5] -0.022 | tipifarnib -0.065 | mubritinib 0.036

TECR (UniProt Q9NZ01)
inactive: bafetinib -0.133 | [1] 0.057 | nilotinib -0.123 | [2] -0.035 | dasatinib -0.109 | [3] 0.021 | [4] -0.006 | [5] -0.012 | tipifarnib -0.135 | mubritinib 0.016

STK17B (UniProt O94768)
inactive: bafetinib 0.024

SURF2 (UniProt Q15527)
inactive: bafetinib -0.103 | [1] 0.039 | nilotinib 0.054 | [2] -0.048 | dasatinib -0.02 | [3] 0.082 | [4] -0.012 | [5] 0.053 | tipifarnib 0.034 | mubritinib -0.013

TBC1D15 isoform 3 (UniProt Q8TC07)
UniProt Q8TC07, sequence (Q8TC07 whole entry, looked up): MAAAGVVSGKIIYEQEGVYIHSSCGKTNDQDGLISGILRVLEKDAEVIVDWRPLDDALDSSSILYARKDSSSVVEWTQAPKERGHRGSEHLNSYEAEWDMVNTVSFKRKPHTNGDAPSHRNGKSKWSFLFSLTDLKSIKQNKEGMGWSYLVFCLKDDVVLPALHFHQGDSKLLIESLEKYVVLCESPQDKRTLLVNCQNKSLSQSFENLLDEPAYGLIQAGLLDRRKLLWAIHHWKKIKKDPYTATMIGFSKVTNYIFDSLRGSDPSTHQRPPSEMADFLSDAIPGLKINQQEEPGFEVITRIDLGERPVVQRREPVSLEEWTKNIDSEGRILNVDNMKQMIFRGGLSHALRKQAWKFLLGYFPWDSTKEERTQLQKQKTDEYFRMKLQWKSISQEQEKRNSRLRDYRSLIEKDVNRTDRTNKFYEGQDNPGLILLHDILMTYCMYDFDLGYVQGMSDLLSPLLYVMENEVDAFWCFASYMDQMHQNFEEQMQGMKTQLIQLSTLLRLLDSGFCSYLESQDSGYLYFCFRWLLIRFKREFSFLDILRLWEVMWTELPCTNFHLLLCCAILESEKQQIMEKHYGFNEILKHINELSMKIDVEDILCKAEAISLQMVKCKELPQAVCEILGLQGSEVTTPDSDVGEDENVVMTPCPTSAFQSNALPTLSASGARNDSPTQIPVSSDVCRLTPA
inactive: bafetinib -0.026 | [1] 0.059 | nilotinib -0.116 | [2] -0.098 | dasatinib -0.133 | [3] -0.004 | [4] -0.052 | [5] 0.011 | tipifarnib -0.134 | mubritinib 0.054

SP3 (UniProt Q02447)
UniProt Q02447, sequence (Q02447 whole entry, looked up): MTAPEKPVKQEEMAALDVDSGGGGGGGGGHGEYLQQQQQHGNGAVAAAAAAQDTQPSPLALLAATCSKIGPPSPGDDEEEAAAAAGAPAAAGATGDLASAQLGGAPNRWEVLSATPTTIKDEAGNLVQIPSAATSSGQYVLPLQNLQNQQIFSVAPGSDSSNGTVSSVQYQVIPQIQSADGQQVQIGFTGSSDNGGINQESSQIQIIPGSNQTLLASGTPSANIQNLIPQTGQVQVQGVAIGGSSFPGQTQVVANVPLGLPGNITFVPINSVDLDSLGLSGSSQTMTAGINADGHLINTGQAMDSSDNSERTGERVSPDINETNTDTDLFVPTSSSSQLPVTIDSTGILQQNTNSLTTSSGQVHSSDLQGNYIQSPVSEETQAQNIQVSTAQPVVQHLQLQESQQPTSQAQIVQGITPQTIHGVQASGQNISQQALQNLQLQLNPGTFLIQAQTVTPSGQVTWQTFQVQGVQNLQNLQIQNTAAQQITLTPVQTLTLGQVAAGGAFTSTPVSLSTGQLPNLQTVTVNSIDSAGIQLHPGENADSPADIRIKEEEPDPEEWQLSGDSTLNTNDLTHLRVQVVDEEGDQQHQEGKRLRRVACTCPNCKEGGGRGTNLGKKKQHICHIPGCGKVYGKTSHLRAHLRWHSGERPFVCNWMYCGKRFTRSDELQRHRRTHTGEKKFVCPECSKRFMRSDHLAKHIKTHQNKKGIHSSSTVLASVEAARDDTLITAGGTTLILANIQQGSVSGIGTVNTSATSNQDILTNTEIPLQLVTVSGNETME
inactive: bafetinib 0.022 | [1] -0.018 | nilotinib -0.01 | [2] 0.093 | dasatinib 0 | [3] -0.042 | [4] -0.044 | [5] 0.103 | tipifarnib -0.041 | mubritinib -0.045

SLC27A2 (UniProt O14975)
UniProt O14975, sequence (O14975 whole entry, looked up): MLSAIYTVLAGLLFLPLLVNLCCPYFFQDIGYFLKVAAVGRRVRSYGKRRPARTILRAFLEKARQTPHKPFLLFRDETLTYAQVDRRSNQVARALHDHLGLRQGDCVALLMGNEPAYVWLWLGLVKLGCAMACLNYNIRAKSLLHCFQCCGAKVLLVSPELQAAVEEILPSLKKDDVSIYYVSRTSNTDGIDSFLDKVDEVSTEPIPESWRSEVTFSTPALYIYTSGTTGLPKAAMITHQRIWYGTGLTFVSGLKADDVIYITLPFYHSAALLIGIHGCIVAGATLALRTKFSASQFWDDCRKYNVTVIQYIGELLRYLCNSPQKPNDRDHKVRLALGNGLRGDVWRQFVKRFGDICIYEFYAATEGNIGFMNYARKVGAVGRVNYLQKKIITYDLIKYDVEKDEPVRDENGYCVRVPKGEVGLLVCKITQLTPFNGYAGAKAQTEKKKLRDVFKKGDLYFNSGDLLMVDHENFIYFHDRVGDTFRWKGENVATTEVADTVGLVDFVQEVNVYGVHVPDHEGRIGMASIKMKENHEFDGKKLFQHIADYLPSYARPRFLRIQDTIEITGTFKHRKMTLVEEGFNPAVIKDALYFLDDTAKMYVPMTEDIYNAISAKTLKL
inactive: bafetinib 0.044 | [1] 0.005 | nilotinib 0.179 | [2] -0.104 | dasatinib -0.106 | [3] 0.025 | [4] 0.054 | [5] 0.073 | tipifarnib 0.187 | mubritinib -0.001

SMCHD1 (UniProt A6NHR9)
inactive: bafetinib 0.306 | [1] 0 | nilotinib 0.037 | [2] -0.011 | dasatinib -0.319 | [3] -0.044 | [4] -0.061 | [5] -0.084 | tipifarnib -0.003 | mubritinib -0.136

TIMM13 (UniProt Q9Y5L4)
UniProt Q9Y5L4, sequence (Q9Y5L4 whole entry, looked up): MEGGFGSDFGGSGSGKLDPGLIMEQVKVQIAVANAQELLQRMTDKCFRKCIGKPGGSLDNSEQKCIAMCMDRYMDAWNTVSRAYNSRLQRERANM
inactive: bafetinib 0.086 | [1] 0.156 | nilotinib 0.018 | [2] -0.017 | dasatinib 0 | [3] 0.035 | [4] 0.07 | [5] -0.003 | tipifarnib -0.111 | mubritinib 0.005

THRAP3 (UniProt Q9Y2W1)
inactive: bafetinib 0.052 | [1] -0.025 | nilotinib 0.049 | [2] -0.177 | dasatinib -0.009 | [3] 0 | [4] -0.045 | [5] -0.033 | tipifarnib 0.118 | mubritinib 0.063

SLIRP (UniProt Q9GZT3)
inactive: bafetinib -0.156 | [1] -0.099 | nilotinib 0.118 | [2] -0.027 | dasatinib -0.134 | [3] -0.073 | [4] 0.131 | [5] 0.075 | tipifarnib 0.031 | mubritinib -0.044

THADA (UniProt Q6YHU6)
inactive: bafetinib 0 | [1] 0.027 | nilotinib -0.068 | [2] 0.045 | dasatinib -0.15 | [3] -0.028 | [4] 0.098 | [5] 0.055 | tipifarnib -0.1 | mubritinib 0.123

TANK (UniProt Q92844)
UniProt Q92844, sequence (Q92844 whole entry, looked up): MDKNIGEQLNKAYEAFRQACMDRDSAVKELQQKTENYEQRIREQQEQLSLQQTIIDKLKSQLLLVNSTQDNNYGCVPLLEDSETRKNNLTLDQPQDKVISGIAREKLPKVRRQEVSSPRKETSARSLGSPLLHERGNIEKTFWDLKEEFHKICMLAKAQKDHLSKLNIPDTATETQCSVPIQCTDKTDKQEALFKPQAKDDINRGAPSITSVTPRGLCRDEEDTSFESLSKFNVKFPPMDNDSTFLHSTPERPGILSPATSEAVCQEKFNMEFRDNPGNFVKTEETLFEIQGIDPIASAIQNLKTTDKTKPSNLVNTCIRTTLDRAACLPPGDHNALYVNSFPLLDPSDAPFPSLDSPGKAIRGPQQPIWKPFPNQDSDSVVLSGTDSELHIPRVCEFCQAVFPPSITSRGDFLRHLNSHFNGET
inactive: bafetinib -0.049 | [1] -0.106 | nilotinib 0.054 | dasatinib -0.025 | [3] 0.082 | [4] -0.021 | [5] -0.036 | tipifarnib -0.016 | mubritinib 0.03
active: [2] 0.337

SPTBN1 (UniProt Q01082)
inactive: bafetinib 0.064 | [1] -0.017 | nilotinib -0.01 | [2] -0.145 | dasatinib -0.043 | [3] 0.054 | [4] -0.009 | [5] -0.007 | tipifarnib -0.045 | mubritinib -0.075

SSRP1 (UniProt Q08945)
UniProt Q08945, sequence (Q08945 whole entry, looked up): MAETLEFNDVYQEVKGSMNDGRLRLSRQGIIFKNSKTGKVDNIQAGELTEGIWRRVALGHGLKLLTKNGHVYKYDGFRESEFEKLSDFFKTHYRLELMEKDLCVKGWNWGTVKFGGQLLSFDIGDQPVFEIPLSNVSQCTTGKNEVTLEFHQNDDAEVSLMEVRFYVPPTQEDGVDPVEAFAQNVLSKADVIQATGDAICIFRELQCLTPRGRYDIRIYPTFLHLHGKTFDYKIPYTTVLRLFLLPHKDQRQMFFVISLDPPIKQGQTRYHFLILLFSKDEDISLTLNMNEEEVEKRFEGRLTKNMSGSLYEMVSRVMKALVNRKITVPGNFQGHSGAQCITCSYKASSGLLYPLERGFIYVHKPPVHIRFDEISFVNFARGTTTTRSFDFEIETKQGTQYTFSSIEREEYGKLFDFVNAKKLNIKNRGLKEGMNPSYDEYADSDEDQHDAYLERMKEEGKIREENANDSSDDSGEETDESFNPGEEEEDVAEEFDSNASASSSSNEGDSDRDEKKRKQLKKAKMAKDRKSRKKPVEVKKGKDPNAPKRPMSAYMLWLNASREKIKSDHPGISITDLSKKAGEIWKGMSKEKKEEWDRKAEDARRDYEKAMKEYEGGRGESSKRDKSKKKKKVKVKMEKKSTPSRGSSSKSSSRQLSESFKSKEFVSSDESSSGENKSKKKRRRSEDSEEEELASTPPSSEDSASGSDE
inactive: bafetinib 0.007 | [1] 0.015 | nilotinib -0.025 | [2] -0.175 | dasatinib -0.059 | [3] -0.075 | [4] 0.03 | [5] -0.033 | tipifarnib 0 | mubritinib 0.009

SUPT5H (UniProt O00267)
inactive: bafetinib -0.044 | [1] 0.033 | nilotinib -0.055 | [2] -0.042 | dasatinib -0.082 | [3] 0.01 | [4] 0.024 | [5] 0.036 | tipifarnib -0.037 | mubritinib 0.031

TJP1 (UniProt Q07157)
inactive: bafetinib -0.061 | [1] 0.008 | nilotinib 0.024 | [2] -0.199 | dasatinib -0.092 | [3] -0.037 | [4] -0.028 | [5] -0.02 | tipifarnib -0.025 | mubritinib 0.073

SMAP (UniProt O00193)
UniProt O00193, sequence (O00193 whole entry, looked up): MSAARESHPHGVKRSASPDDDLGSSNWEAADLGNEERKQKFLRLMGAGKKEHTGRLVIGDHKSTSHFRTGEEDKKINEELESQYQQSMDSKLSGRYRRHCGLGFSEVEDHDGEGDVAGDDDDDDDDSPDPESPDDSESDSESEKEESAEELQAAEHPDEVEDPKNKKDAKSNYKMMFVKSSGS
inactive: bafetinib 0.043 | [1] -0.022 | nilotinib -0.004 | [2] 0.006 | dasatinib 0.033 | [3] -0.011 | [4] 0.005 | [5] -0.027 | tipifarnib -0.042 | mubritinib 0.038

SLC25A4 (UniProt P12235)
inactive: bafetinib -0.027 | [1] -0.097 | nilotinib -0.004 | [2] -0.03 | dasatinib 0.033 | [3] -0.014 | [4] 0.022 | [5] -0.005 | tipifarnib 0.026 | mubritinib -0.024

SPAG9 (UniProt O60271)
inactive: bafetinib -0.056 | [1] -0.014 | nilotinib -0.039 | [2] -0.074 | dasatinib -0.076 | [3] 0.015 | [4] -0.018 | [5] 0.012 | tipifarnib -0.005 | mubritinib 0.054

TCERG1 (UniProt O14776)
inactive: bafetinib 0.03 | [1] 0.077 | nilotinib -0.093 | [2] -0.24 | dasatinib -0.26 | [3] 0.02 | [4] 0.088 | [5] 0.07 | tipifarnib -0.097 | mubritinib 0.183

TEX264 (UniProt Q9Y6I9)
active: [3] 0.845
inactive: bafetinib 0.391 | [1] 0.007 | nilotinib 0.241 | [2] 0.111 | dasatinib 0.265 | [4] 0.047 | [5] 0.114 | tipifarnib -0.006 | mubritinib 0.047

SUCLG1 (UniProt P53597)
UniProt P53597, sequence (P53597 whole entry, looked up): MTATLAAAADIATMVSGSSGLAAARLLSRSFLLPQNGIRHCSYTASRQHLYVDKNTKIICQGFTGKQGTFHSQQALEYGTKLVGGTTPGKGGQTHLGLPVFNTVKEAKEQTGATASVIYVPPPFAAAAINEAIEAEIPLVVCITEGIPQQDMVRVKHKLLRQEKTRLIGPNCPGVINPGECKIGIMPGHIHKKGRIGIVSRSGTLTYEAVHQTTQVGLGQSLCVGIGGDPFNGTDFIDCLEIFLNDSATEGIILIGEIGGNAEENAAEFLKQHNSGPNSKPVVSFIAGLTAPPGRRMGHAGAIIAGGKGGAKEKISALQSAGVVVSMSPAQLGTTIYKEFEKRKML
active: mubritinib -0.273
inactive: bafetinib -0.065 | [1] -0.01 | nilotinib -0.077 | [2] 0.029 | dasatinib -0.025 | [3] -0.008 | [4] 0.027 | [5] 0.078 | tipifarnib -0.008

STAT6 (UniProt P42226)
active: [1] 0.502
inactive: bafetinib 0.027 | nilotinib -0.082 | [2] -0.181 | dasatinib -0.115 | [3] 0.155 | [4] -0.099 | [5] -0.042 | tipifarnib -0.164 | mubritinib 0.179

SRPRA (UniProt P08240)
inactive: bafetinib 0.143 | [1] 0.138 | nilotinib 0.066 | [2] 0.04 | dasatinib -0.105 | [3] 0.123 | [4] 0.054 | [5] -0.037 | tipifarnib -0.141
active: mubritinib 0.227

SRRM2 (UniProt Q9UQ35)
inactive: bafetinib 0.068 | [1] 0.044 | nilotinib 0.02 | dasatinib 0.079 | [3] -0.261 | [4] 0.048 | [5] 0.022 | tipifarnib 0.077 | mubritinib 0.035
active: [2] -0.936

TIAL1 isoform 2 (UniProt Q01085)
UniProt Q01085, sequence (Q01085 whole entry, looked up): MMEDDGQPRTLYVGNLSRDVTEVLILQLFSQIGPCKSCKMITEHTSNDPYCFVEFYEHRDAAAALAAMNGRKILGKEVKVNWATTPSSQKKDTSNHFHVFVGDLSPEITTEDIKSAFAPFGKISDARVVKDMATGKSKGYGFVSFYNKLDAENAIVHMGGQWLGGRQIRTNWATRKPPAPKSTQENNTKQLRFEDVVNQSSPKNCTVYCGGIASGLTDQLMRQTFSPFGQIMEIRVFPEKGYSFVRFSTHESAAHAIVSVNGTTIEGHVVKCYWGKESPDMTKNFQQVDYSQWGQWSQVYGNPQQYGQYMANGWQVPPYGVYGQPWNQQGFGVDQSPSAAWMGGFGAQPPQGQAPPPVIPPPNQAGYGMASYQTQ
inactive: bafetinib -0.072 | [1] -0.028 | nilotinib -0.023 | [2] 0.036 | dasatinib -0.021 | [3] 0.074 | [4] 0.009 | [5] -0.001 | tipifarnib 0.015 | mubritinib 0.013

STK26 (UniProt Q9P289)
inactive: bafetinib -0.057 | [1] 0.026 | nilotinib -0.089 | [2] 0.198 | [3] -0.057 | [4] -0.058 | [5] 0.015 | tipifarnib -0.036 | mubritinib -0.036
active: dasatinib -0.319

SPART (UniProt Q8N0X7)
inactive: bafetinib -0.041 | [1] -0.024 | nilotinib -0.047 | [2] -0.006 | dasatinib -0.117 | [3] 0.051 | [4] -0.025 | [5] 0.059 | tipifarnib -0.077 | mubritinib 0.063

SNRPD3 (UniProt P62318)
UniProt P62318, sequence (P62318 whole entry, looked up): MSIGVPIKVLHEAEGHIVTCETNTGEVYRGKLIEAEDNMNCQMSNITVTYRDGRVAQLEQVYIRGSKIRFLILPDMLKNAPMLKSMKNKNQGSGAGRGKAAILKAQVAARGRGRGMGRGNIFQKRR
inactive: bafetinib 0.013 | [1] -0.077 | nilotinib 0.034 | [2] 0.077 | dasatinib 0.08 | [3] 0.107 | [4] -0.097 | [5] -0.06 | tipifarnib 0.024 | mubritinib 0.011
